Records with an inconclusive call do not appear. Activity calls are given as the source filed them. Rule for the calls: active = hit-call score of the fitted dose curve at least 0.9, where 1 is the maximum; inconclusive = response in the unintended direction; inactive = score below 0.9.
Legend:
[1] = target: human Opioid Receptor Mu (Opiate Mu), OPRM1 (gene 4988) (UniProt P35372); test: NVS_GPCR_hOpiate_mu: NovaScreen (NVS) G Protein-Coupled Receptor Assay for human Opioid Receptor Mu (Opiate Mu) (AID 2283290);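 note: hits lower bound tracer signal versus DMSO meaning displacement of the ligand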
Outline: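 Here, radioligand binding to CHO-extracted receptor was measured after 2.5 h using filter-based scintillation detection. Initial single-concentration screening used 25 uM in duplicate with plate controls; confirmed actives went to concentration-response testing.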

[2] = test system: 5-hydroxytryptamine receptor 2C (pig); test: NVS_GPCR_p5HT2C: NovaScreen (NVS) G Protein-Coupled Receptor Assay for pig Serotonin, 5-Hydroxytryptamine Receptor 2C (5HT2C) (AID 2283288)
Outline: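 Radioligand displacement on membranes from pig choroid plexus, detected by filter scintillation counting after 1 h. Tested first at a single 25 uM in duplicate, then in concentration-response for actives; DMSO served as baseline.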

[3] = target: rat Adrenergic, Alpha 1, Non-selective Receptor (Adra1), Adra1a (gene 29412) (UniProt P43140); test: NVS_GPCR_rAdra1_NonSelective: NovaScreen (NVS) G Protein-Coupled Receptor Assay for rat Adrenergic, Alpha 1, Non-selective Receptor (Adra1) (AID 2283289)
Outline: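 Chemicals first screened in duplicate at 25 uM, then actives tested in concentration series up to 50 uM. Binding measured as displacement of radioligand from rat forebrain membrane receptors, 1 h, filtration with scintillation readout; DMSO baseline.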

[4] = target: guinea pig Serotonin, 5-Hydroxytryptamine Receptor 4 (5HT4), HTR4 (gene 100135548) (UniProt O70528); test: NVS_GPCR_g5HT4: NovaScreen (NVS) G Protein-Coupled Receptor Assay for guinea pig Serotonin, 5-Hydroxytryptamine Receptor 4 (5HT4) (AID 2283294)
Outline: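 Compounds first screened in duplicate at 25 uM, actives followed up in concentration series. Binding measured as displacement of specific radioligand from guinea pig striatal membranes, 1 h, filter-based scintillation read-out versus DMSO baseline.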

[5] = target: rat Serotonin, 5-Hydroxytryptamine Receptor (5HT), Non-Selective Binding, Htr1a (gene 24473) (UniProt P19327); test: NVS_GPCR_r5HT_NonSelective: NovaScreen (NVS) G Protein-Coupled Receptor Assay for rat Serotonin, 5-Hydroxytryptamine Receptor (5HT), Non-Selective Binding (AID 2283295)
Outline: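 Rat cortex membrane preparation incubated 1 h with radioligand and test chemical; bound radioactivity counted after filtration. Screening began in duplicate at 25 uM with concentration-series follow-up; fitting relative to DMSO.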

[6] = test system: rat Adrenergic, Alpha 1B Receptor (Adra1B), gene 24173; test: NVS_GPCR_rAdra1B: NovaScreen (NVS) G Protein-Coupled Receptor Assay for rat Adrenergic, Alpha 1B Receptor (Adra1B) (AID 2283297)
Outline: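 Filter-binding radioligand competition on membranes from rat liver, read after 1 h by scintillation counting. Single-concentration duplicate screen at 25 uM, followed by concentration-response on actives, normalised to DMSO.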

[7] = target: rat Adrenergic Receptor, Alpha 2 (Adra2), Non-selective Binding, Adra2a (gene 25083) (UniProt P22909); test: NVS_GPCR_rAdra2_NonSelective: NovaScreen (NVS) G Protein-Coupled Receptor Assay for rat Adrenergic Receptor, Alpha 2 (Adra2), Non-selective Binding (AID 2283299)
Outline: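 Filter-based scintillation counting of radioligand binding to rat cortical membrane receptors, measured 1.25 hours post-dosing; loss of signal versus DMSO indicates displacement. Initial single-concentration duplicate at 25 uM, then concentration series.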

Adra2b (gene 24174) = Adra2b (gene 24174) (UniProt P19328); test: NVS_GPCR_rmAdra2B: NovaScreen (NVS) G Protein-Coupled Receptor Assay for hybird cells Adrenergic, Alpha 2B Receptor (Adra2B) (AID 2283306)
Outline: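 Compounds screened first at 25 uM in duplicate, with actives followed up in concentration-response; specific radioligand displacement from hybrid neuroglioma/blastoma cell membrane preparations measured by filter scintillation counting after 1 h, normalized to DMSO.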

[8] = target: rat Adrenergic, Alpha 1A Receptor (Adra1A), Adra1a (gene 29412) (UniProt P43140); test: NVS_GPCR_rAdra1A: NovaScreen (NVS) G Protein-Coupled Receptor Assay for rat Adrenergic, Alpha 1A Receptor (Adra1A) (AID 2283296)
Outline: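 Filter radiodetection after 1 h competitive binding on CEC-pretreated rat cortical membranes. Duplicate single-point screening at 25 uM; active chemicals retested across concentration series.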

[9] = target: rat Opioid Receptor, Non-selective Sodium (Na+) Binding, Oprm1 (gene 25601) (UniProt P33535); test: NVS_GPCR_rOpiate_NonSelectiveNa: NovaScreen (NVS) G Protein-Coupled Receptor Assay for rat Opioid Receptor, Non-selective Sodium (Na+) Binding (AID 2283311)
Outline: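 Filtration radioligand binding on rat forebrain membrane preparations, read 1.5 h after dosing. Single-concentration 25 µM primary screen in duplicate, followed by singleton concentration series to 50 µM max for actives; DMSO baseline.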

[10] = target: rat Adrenergic Receptor, Beta (Adrb), Non-selective Binding, Adrb1 (gene 24925) (UniProt P18090); test: NVS_GPCR_rAdrb_NonSelective: NovaScreen (NVS) G Protein-Coupled Receptor Assay for rat Adrenergic Receptor, Beta (Adrb), Non-selective Binding (AID 2283298)
Outline: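 Rat cortical membranes incubated 1 h with beta-adrenergic radioligand and test chemical; bound ligand measured by filtration and scintillation counting. Screen at 25 uM duplicate, then concentration series with 50 uM maximum; loss of signal versus DMSO.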

[11] = target: rat Histamine Receptor (H3), Hrh3 (gene 85268) (UniProt Q9QYN8); test: NVS_GPCR_rH3: NovaScreen (NVS) G Protein-Coupled Receptor Assay for rat Histamine Receptor (H3) (AID 2283303)
Outline: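 Filter-binding radioligand competition on rat forebrain membranes, 1 h incubation; compounds screened at 25 µM in duplicate and followed in concentration series to 50 µM, loss of bound signal vs DMSO.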

[12] = target: rat Neonicotinoid receptor (NNR), Chrna7 (gene 25302) (UniProt Q05941); test: NVS_LGIC_rNNR_BungSens: NovaScreen (NVS) Ligand-Gated Ion Channel Assay for rat Neonicotinoid receptor (NNR) (AID 2283315)
Outline: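 Rat cortical membrane preparation incubated 2.5 h with tritiated or iodinated radioligand and test chemical. Bound radioactivity was filtered and counted by scintillation, and displacement was analysed against DMSO.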

[13] = target: rat Somatostatin Receptor (SST), Sstr1 (gene 25033) (UniProt P28646); test: NVS_GPCR_rSST: NovaScreen (NVS) G Protein-Coupled Receptor Assay for rat Somatostatin Receptor (SST) (AID 2283314)
Outline: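 Single-concentration duplicate screen (25 uM), then concentration-response up to 50 uM for chemicals passing a threshold such as 30% inhibition. Membranes came from rat forebrain. Binding was measured 1 h post-dose by filter radiodetection and scintillation, relative to DMSO.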

[14] = target: guinea pig Bradykinin Receptor B2 (BK2), BDKRB2 (gene 100135486) (UniProt O70526); test: NVS_GPCR_gBK2: NovaScreen (NVS) G Protein-Coupled Receptor Assay for guinea pig Bradykinin Receptor B2 (BK2) (AID 2283292)
Outline: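 Guinea pig ileum membrane preparation incubated 1 h with radioligand and test chemical; bound counts measured after filtration. Primary duplicate screening at 25 uM, then singleton concentration series with a 50 uM top dose; DMSO as baseline.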

[15] = target: Metabotropic glutamate receptor 1 (Rattus norvegicus) (UniProt P23385); test: NVS_GPCR_rmMGluR1: NovaScreen (NVS) G Protein-Coupled Receptor Assay for rat Glutamate Metabotropic Receptor 1 (MGluR1) (AID 2283305)
Outline: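 Binding to native receptor from rat cerebellum extract, measured as displacement of a radioligand (scintillation counting, filter separation) after 1 hour. Compounds tested at 25 uM in duplicate, then titrated to a 50 uM maximum.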

[16] = target: rat Gamma-Aminobutyric Acid Type B Receptor (GABBR), Gabbr1 (gene 81657) (UniProt Q9Z0U4); test: NVS_GPCR_rGABBR: NovaScreen (NVS) G Protein-Coupled Receptor Assay for rat Gamma-Aminobutyric Acid Type B Receptor (GABBR) (AID 2283301)
Outline: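 Rat cortical membrane preparation, competitive radioligand binding for 1 h with filtration and scintillation readout. Actives from duplicate single-point 25 uM screening proceeded to concentration series with 50 uM top concentration.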

[17] = target: rat Neurokinin-1 Receptor (NK1), Tacr1 (gene 24807) (UniProt P14600); test: NVS_GPCR_rNK1: NovaScreen (NVS) G Protein-Coupled Receptor Assay for rat Neurokinin-1 Receptor (NK1) (AID 2283309)
Outline: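 Competitive radioligand binding to NK1 in rat submaxillary membranes, 1 h incubation, filtration and scintillation read-out. Compounds first screened at 25 uM in duplicate, then concentration-response for actives; signal loss relative to DMSO.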

[18] = target: mouse Cholecystokinin, CCK2 Receptor (CCKB), Cckbr (gene 12426) (UniProt P56481); test: NVS_GPCR_mCKKBCentral: NovaScreen (NVS) G Protein-Coupled Receptor Assay for mouse Cholecystokinin, CCK2 Receptor (CCKB) (AID 2283293)
Outline: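 Mouse forebrain membrane preparation incubated 2 h with chemical and radioligand; bound radioactivity counted after filtration. Single-concentration duplicate screen at 25 uM, then concentration series to 50 uM max for hits, DMSO as baseline.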

Chain of rat Serotonin, 5-Hydroxytryptamine Receptor (5HT), Non-Selective Binding, Htr1a (gene 24473) (P19327 whole entry, looked up): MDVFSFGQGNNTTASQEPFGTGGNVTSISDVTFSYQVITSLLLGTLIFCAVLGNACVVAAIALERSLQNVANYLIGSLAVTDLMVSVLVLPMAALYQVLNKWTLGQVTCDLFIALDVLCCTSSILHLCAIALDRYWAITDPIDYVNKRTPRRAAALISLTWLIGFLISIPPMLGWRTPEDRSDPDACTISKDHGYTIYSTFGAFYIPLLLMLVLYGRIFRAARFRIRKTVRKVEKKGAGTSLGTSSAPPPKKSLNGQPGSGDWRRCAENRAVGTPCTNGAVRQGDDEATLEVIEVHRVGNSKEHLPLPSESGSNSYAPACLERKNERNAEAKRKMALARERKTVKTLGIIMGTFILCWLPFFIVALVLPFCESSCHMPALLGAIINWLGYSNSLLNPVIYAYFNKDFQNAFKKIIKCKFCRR
Chain of rat Adrenergic Receptor, Beta (Adrb), Non-selective Binding, Adrb1 (gene 24925) (P18090 whole entry, looked up): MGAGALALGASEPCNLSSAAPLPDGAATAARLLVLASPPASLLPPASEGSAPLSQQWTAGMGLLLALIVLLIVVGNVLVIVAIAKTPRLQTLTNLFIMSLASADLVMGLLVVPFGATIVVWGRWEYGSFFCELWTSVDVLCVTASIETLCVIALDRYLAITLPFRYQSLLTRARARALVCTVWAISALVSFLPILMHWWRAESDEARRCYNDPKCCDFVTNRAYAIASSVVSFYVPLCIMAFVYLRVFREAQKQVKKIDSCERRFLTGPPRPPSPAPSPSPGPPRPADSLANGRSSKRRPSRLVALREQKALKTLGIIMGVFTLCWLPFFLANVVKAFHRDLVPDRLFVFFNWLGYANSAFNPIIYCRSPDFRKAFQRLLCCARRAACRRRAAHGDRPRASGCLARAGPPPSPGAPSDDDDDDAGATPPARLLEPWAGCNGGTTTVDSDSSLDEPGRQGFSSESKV
Chain of Adra2b (gene 24174) (P19328 whole entry, looked up): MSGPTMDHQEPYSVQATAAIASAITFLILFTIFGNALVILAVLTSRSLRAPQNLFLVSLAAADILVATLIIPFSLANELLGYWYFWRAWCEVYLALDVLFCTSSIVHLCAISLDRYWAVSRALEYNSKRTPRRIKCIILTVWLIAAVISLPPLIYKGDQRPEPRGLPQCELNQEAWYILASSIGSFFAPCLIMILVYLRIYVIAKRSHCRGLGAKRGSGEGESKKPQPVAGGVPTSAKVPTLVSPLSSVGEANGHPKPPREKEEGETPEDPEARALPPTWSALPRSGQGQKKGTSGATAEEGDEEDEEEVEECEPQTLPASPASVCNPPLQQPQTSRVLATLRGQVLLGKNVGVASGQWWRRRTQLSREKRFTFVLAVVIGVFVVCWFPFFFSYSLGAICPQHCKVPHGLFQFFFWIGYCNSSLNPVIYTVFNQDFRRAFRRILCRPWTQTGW
Chain of rat Neurokinin-1 Receptor (NK1), Tacr1 (gene 24807) (P14600 whole entry, looked up): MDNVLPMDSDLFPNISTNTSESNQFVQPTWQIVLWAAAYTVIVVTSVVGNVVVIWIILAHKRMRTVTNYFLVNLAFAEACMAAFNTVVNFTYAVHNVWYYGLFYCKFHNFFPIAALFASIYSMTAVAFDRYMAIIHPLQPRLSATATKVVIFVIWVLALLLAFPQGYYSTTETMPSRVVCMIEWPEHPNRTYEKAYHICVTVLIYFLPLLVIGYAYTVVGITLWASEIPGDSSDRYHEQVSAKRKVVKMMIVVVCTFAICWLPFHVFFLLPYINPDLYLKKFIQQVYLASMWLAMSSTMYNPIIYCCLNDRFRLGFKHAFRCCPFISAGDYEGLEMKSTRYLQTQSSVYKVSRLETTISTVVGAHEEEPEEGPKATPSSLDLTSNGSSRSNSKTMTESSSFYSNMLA
Chain of rat Somatostatin Receptor (SST), Sstr1 (gene 25033) (P28646 whole entry, looked up): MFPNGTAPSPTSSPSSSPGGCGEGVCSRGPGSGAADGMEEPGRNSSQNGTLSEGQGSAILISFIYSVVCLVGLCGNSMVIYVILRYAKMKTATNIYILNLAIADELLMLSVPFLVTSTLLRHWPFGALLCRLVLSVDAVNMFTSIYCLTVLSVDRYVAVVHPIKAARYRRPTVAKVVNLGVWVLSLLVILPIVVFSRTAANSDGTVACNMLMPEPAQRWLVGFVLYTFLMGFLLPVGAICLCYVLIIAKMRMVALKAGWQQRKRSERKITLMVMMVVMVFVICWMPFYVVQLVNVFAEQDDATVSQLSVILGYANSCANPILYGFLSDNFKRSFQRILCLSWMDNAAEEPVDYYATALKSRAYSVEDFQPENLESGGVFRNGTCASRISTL
Chain of guinea pig Serotonin, 5-Hydroxytryptamine Receptor 4 (5HT4), HTR4 (gene 100135548) (O70528 whole entry, looked up): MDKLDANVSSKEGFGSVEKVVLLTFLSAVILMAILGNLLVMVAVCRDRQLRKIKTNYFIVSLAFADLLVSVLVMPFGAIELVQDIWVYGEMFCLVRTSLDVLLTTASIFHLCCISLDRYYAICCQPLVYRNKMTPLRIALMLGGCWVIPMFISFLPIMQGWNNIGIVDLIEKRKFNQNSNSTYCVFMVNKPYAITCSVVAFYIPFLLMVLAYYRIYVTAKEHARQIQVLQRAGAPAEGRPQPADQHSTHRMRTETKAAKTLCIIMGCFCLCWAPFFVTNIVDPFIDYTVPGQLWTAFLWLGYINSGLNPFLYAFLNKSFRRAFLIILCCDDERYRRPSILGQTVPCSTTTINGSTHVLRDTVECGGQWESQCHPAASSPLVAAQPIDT
Chain of human Opioid Receptor Mu (Opiate Mu), OPRM1 (gene 4988) (P35372 whole entry, looked up): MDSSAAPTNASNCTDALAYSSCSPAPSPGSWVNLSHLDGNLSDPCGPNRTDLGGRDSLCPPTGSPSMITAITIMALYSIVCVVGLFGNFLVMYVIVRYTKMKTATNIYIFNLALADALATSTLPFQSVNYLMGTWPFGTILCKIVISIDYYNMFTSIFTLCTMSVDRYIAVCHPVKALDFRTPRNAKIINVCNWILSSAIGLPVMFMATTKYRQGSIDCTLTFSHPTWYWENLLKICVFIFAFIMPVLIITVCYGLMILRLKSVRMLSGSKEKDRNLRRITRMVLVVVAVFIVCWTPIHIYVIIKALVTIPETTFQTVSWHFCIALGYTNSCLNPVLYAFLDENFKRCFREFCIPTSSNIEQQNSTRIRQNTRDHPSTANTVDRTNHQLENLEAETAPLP
Chain of rat Adrenergic, Alpha 1, Non-selective Receptor (Adra1), Adra1a (gene 29412) (P43140 whole entry, looked up): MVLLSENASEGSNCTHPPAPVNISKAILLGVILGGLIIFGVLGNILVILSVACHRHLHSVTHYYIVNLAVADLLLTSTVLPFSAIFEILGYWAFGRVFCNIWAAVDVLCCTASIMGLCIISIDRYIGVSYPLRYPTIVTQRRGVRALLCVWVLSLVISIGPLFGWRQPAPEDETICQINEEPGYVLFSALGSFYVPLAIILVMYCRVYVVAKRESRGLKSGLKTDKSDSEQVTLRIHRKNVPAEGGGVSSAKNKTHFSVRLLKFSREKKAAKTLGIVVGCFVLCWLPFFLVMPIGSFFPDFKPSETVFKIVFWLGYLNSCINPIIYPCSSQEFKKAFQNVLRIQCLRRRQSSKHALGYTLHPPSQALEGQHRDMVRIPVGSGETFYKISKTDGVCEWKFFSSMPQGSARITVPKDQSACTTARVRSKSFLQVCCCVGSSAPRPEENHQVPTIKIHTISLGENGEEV
Chain of Metabotropic glutamate receptor 1 (Rattus norvegicus) (P23385 whole entry, looked up): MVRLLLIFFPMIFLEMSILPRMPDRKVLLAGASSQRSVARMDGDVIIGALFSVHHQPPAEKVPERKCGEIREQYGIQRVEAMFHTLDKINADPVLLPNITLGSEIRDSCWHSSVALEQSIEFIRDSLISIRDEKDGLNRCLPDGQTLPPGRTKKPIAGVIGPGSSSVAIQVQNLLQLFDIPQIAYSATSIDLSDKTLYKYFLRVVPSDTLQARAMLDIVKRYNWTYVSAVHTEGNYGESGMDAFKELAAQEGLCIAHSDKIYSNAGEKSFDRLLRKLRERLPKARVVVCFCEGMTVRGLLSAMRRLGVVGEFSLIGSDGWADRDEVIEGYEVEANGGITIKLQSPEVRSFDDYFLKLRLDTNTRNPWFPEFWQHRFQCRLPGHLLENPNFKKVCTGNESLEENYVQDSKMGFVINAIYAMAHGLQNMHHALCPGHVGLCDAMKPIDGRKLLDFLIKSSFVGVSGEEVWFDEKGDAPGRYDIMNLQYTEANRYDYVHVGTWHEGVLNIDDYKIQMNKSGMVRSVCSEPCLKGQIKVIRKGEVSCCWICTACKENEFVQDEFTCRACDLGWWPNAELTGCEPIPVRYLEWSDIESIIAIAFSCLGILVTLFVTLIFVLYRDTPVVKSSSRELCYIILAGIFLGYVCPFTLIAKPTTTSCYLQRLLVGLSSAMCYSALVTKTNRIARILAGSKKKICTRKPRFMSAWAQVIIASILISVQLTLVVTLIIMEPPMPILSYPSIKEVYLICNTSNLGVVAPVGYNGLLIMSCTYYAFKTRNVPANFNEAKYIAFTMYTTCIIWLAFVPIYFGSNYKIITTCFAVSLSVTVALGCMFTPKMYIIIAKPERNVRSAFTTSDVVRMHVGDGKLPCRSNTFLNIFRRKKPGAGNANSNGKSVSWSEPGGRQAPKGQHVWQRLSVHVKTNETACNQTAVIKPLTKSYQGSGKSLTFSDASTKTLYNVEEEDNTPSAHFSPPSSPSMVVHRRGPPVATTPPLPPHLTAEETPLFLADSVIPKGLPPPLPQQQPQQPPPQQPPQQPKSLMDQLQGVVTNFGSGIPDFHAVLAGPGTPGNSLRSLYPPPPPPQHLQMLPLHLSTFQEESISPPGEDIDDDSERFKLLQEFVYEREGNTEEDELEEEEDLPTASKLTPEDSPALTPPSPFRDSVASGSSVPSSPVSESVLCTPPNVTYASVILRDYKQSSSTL
Chain of rat Opioid Receptor, Non-selective Sodium (Na+) Binding, Oprm1 (gene 25601) (P33535 whole entry, looked up): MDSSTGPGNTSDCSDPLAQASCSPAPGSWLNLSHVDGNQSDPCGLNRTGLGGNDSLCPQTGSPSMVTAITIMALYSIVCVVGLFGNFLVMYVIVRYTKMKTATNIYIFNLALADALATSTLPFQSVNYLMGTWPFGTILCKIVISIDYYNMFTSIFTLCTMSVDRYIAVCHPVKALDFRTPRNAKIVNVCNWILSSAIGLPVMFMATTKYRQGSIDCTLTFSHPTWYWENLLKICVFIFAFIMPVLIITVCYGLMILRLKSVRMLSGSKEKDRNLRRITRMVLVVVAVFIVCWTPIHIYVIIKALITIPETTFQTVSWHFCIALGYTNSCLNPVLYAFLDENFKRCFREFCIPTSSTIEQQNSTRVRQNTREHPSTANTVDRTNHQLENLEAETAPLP

## Nc1nc(N)c2nc(CNc3ccc(C(=O)N[C@@H](CCC(=O)O)C(=O)O)cc3)cnc2n1
[1]
  AC50: 5.21 µM (active)

## CCCCC(CC)COC(=O)CC(C(=O)OCC(CC)CCCC)S(=O)(=O)O (configuration not stated)
[2]
  AC50: 32.4 µM (active)
[3]
  AC50: 17 µM (active)
[1]
  AC50: 14.8 µM (active)
[4]
  AC50: 36 µM (active)
[5]
  AC50: 25 µM (active)
[6]
  AC50: 29.2 µM (active)
[7]
  AC50: 32.9 µM (active)
Adra2b (gene 24174)
  AC50: 22.4 µM (active)

## NC(=O)Cn1c(=O)cc(CCN2CCN(c3nccc4sccc34)CC2)c2ccc(F)cc21
[2]
  AC50: 0.00974 µM (active)
[3]
  AC50: 0.0868 µM (active)
[5]
  AC50: 0.0315 µM (active)
[8]
  AC50: 0.258 µM (active)
[6]
  AC50: 0.595 µM (active)
[7]
  AC50: 0.167 µM (active)
Adra2b (gene 24174)
  AC50: 0.131 µM (active)
[9]
  AC50: 1.38 µM (active)

## CNCc1cc(F)ccc1Oc1ccc(Cl)c(Cl)c1
[10]
  AC50: 12.2 µM (active)
[11]
  outcome: inactive
Adra2b (gene 24174)
  AC50: 8.41 µM (active)
[9]
  AC50: 25 µM (active)
[12]
  AC50: 28.5 µM (active)

## Cc1cc(=O)[nH]c(=S)[nH]1
[13]
  AC50: 13.2 µM (active)

## NCCO
[14]
  outcome: inactive

## CC1(C)CC(N=C=O)CC(C)(CN=C=O)C1 (configuration not stated)
[15]
  outcome: inactive

## Cc1oc(-c2ccccc2)nc1CCOc1cccc2c1ccn2CCC(=O)O
[16]
  AC50: 15.9 µM (active)

## C=CCc1ccc(O)c(OC)c1
[2]
  outcome: inactive

## COCCOC[C@H](CC1(C(=O)NC2CCC(C(=O)O)CC2)CCCC1)C(=O)Oc1ccc2c(c1)CCC2 (some centres not stated)
[13]
  AC50: 5.45 µM (active)

## Nc1ccccc1N
[17]
  outcome: inactive

## CC(C)(C)c1cc(O)c(C(C)(C)C)cc1O
[13]
  AC50: 3.63 µM (active)

## CCCCCCC(=O)OCC
[4]
  outcome: inactive

## CC(=O)C(C)=CC1C(C)=CCCC1(C)C (configuration not stated)
[5]
  outcome: inactive
[10]
  outcome: inactive

## COc1cc(S(=O)(=O)O)c(C)cc1N=Nc1c(O)ccc2cc(S(=O)(=O)O)ccc12
[4]
  AC50: 41.9 µM (active)
[6]
  outcome: inactive
[17]
  AC50: 25 µM (active)

## CC(C)c1ccc(C(=O)N=C(N)N)cc1S(C)(=O)=O
[10]
  outcome: inactive

## COc1ccc(S(=O)(=O)N2C(=O)[C@@](c3ccccc3OC)(N3C[C@H](O)C[C@H]3C(=O)N(C)C)c3cc(Cl)ccc32)c(OC)c1
[18]
  AC50: 25 µM (active)
[15]
  outcome: inactive
[17]
  AC50: 11.3 µM (active)

## CNC(=O)[C@H]1O[C@@H](n2cnc3c(NCc4cc(Cl)ccc4OCc4cc(C)no4)ncnc32)[C@H](O)[C@@H]1N
Adra2b (gene 24174)
  outcome: inactive
[13]
  AC50: 37.9 µM (active)
